The whole screen tested about 69,000 compounds, of which about 8,600 (12%) showed an effect of 50% or more. Many of the other results were omitted from the sample, so strong results are more common in it than they were.

This assay concerns Plasmodium berghei. The assay can be described thus: Screen against P. berghei liver stage (PbLuc), transformed with Luciferase, at 10uM. The class given is functional, HepG2. The conditions noted are these: tested at 10 uM.
`O=C(NCc1nnc2n1CCCC2)c1cn(-c2ccccc2)nn1`: the INHIBITION is 36.4%.

Consider `CCc1cnc(CN(C)C2CCN(CCNS(=O)(=O)CC)C2)o1` (stereo not given), for which the INHIBITION is listed as -42%.

Take `Cn1nccc1C(=O)N1Cc2cc(Cl)ccc2OC2(CCOCC2)C1`: the INHIBITION came out at -0.902%.

Take `CC(=O)N1CCc2[nH]cnc2C12CCN(C(=O)Cc1cccs1)CC2`: the INHIBITION came out at 61.5%.

As to `COc1nccnc1-c1cc(NC2CCNCC2)nc2[nH]ccc12`, the INHIBITION is recorded as -2.69%.

For `O=c1ccc2c(n1CCN1CCCC1)CCN(Cc1ccoc1)CC2`, the INHIBITION is reported as 8.47%.

As to `O=S(=O)(c1cccnc1)N1C[C@@H]2COC[C@]2(COCC2CC2)C1`, the INHIBITION is on record as 65.1%.

As to `CCOc1cncc(NCCc2nnc3ccccn23)n1`, the INHIBITION came to 43.4%.

In the case of `Cc1noc([C@@H]2C[C@H]3OCC[C@H]3N(Cc3ccoc3)C2)n1`, the INHIBITION is 15.9%.

Take `CCC(=O)Nc1cccc(C(=O)NCCC2=CSC3=NCCCN23)c1`: the INHIBITION came to 50.3%.

As for `COc1ccc(-n2nc(C)c(C(C)=O)c2C)cc1C(N)=O`, the INHIBITION was -17.5%.

`C1=C(CNC2CCc3ncnn3C2)COc2ccccc21` (stereo not given): the INHIBITION amounted to 61.6%.

With `CCN(C)Cc1cccc(CNC(=O)NCCc2ccccn2)c1`, the INHIBITION turned out to be 51%.

Regarding `CC(C)n1[nH]c(=O)c2c1NC(=O)CC2c1cccc2cccnc12` (stereo not given), the INHIBITION turned out to be -62.3%.

With `CCOc1ncccc1NC(=O)NC1CCN(S(C)(=O)=O)CC1`, the INHIBITION is listed as 44.8%.

With `COCC(=O)Nc1ccc2c(c1)CN(C(=O)c1ccco1)CC2`, the INHIBITION was determined as -45.3%.

Take `COC(=O)Nc1ccc(CNc2cncc(-n3cccn3)n2)cc1`: the INHIBITION is 3.73%.

Turning to `Cc1ccccc1C(CC(=O)N1CCc2sccc2C1)NC(N)=O` (stereo not given), the INHIBITION is on record as 3.3%.

On to `OC(c1cnn(-c2ccccc2)c1)C(F)(F)F` (stereo not given), for which the INHIBITION was found to be 26.5%.

For `Cc1ccccc1S(=O)(=O)NC(=O)C1(c2ccccc2)CCC1`, the INHIBITION stood at 35.2%.

On to `CCC[C@@H]1CN(Cc2cc(OC)c3c(c2)OCO3)C[C@H]1C(=O)O`, for which the INHIBITION stood at 39.4%.

As for `CCN(Cc1cccc2c1OCCO2)C(=O)NC(C)(C)C`, the INHIBITION is given as 51.1%.

Consider `Cc1ccc(OCC(=O)NS(=O)(=O)Cc2ccccc2)cc1`, for which the INHIBITION turned out to be 69.8%.

On to `Cc1ccc(CN2C[C@@H]3C[C@H](C(=O)NCC4CC4)N(C)[C@@H]3C2)o1`, for which the INHIBITION turned out to be 16.1%.

With `Cc1ccc(-c2noc(Cn3nc(C(N)=O)ccc3=O)n2)cc1`, the INHIBITION is given as 28.2%.

On to `CC1CN(C(=O)Nc2cc(C(F)(F)F)c[nH]c2=O)CCO1` (stereo not given), for which the INHIBITION is -4.12%.

As for `O=C(NCC1COC2(CCOCC2)O1)c1csc(-c2cccc(Cl)c2)n1` (stereo not given), the INHIBITION is 15.5%.

As to `CCOc1ccc(NC(=O)N2CCNC(=O)C2)c(C(F)(F)F)c1`, the INHIBITION was 40.2%.

For the compound `CS(=O)(=O)CCNC1CCCN(Cc2noc(C3CC3)n2)C1` (stereo not given), the INHIBITION amounted to 40.4%.

Regarding `O=C1CC(c2ccsc2)c2c(n(C3CCOCC3)[nH]c2=O)N1` (stereo not given), the INHIBITION was found to be 19%.

With `Cc1cccc(CN2C(=O)CO[C@@H]3CN(Cc4nccn4C)C[C@H]32)c1`, the INHIBITION is listed as 36.1%.

`CN(C)Cc1cccc(-c2cccnc2C(=O)NCC2CC2)c1`: the INHIBITION is 18.4%.

Take `CN1CC(C(=O)NCc2cccnc2OCc2ccccc2)CC1=O` (stereo not given): the INHIBITION amounted to 55.1%.

Consider `CC(=O)N1C[C@H]2CCCN(S(=O)(=O)c3ccc(Cl)s3)[C@H]2C1`, for which the INHIBITION is listed as 3.48%.

Regarding `O=C(CCn1cncn1)NC1CCc2nccn2C1` (stereo not given), the INHIBITION is -3.7%.

With `C[C@@H]1CN(Cc2cccc(F)c2)C[C@]12CCN(Cc1cccnc1)C2=O`, the INHIBITION is -13.4%.

For `Cc1ccc(OCc2occc2C(=O)N2CCOC(C(=O)O)C2)cc1` (stereo not given), the INHIBITION stood at -0.71%.

As to `Cc1ncc2c(n1)CN(CCCOc1ccc(C#N)cc1)CC2`, the INHIBITION was found to be 19.2%.

`c1ccc(-c2cnc(CNC3CCCN(c4cccnn4)C3)o2)cc1` (stereo not given): the INHIBITION was 51.2%.

As for `O=C(NCC1CC1)C1CN(C(=O)Nc2ccccc2)CC12CCOCC2` (stereo not given), the INHIBITION stood at 19.4%.

In the case of `O=C(c1cocn1)N1C[C@H]2CCC[C@@]2(COCc2cccnc2)C1`, the INHIBITION was 9.63%.

As to `CCc1cc(N2CCCC(c3noc(CC)n3)C2)ncn1` (stereo not given), the INHIBITION is recorded as 58.5%.

Take `CN(Cc1nccn1C)C(=O)c1cccc(CCC(C)(C)O)c1`: the INHIBITION is given as 39.4%.

On to `Cc1cc(NC(C)Cc2cccnc2)n2nccc2n1` (stereo not given), for which the INHIBITION is given as 23%.

`CN(C)C(=O)NC1COC2(CCN(Cc3ccc(Cl)c(F)c3)CC2)C1` (stereo not given): the INHIBITION was 39.2%.

`Cc1ccc(CN2CC[C@H]3OCC[C@@]3(COCC(=O)N(C)C)C2)s1`: the INHIBITION was determined as 54.8%.

For `COCC(=O)N1C[C@@H](OCc2ccncc2)[C@@H]2OCCC[C@@H]21`, the INHIBITION is 35.8%.

As to `CCc1noc(C(C)N2CCN(C(=O)CN3CCOCC3)CC2)n1` (stereo not given), the INHIBITION is listed as -25.8%.

As for `CCc1ccc2c(C3CN(CC4CCC4)C3)ncn2c1`, the INHIBITION came out at 27.5%.

Take `CCc1noc(C)c1C(=O)N1CCCC1Cn1cccn1` (stereo not given): the INHIBITION is given as 45.7%.

Regarding `COc1ccc(CN(C)[C@@H]2CN(C(=O)c3cccs3)C[C@H]2O)cc1`, the INHIBITION is 24.5%.

Consider `Cc1nn(C)c(Cl)c1C1CCCN1C(=O)c1ccc[nH]1` (stereo not given), for which the INHIBITION amounted to 25.1%.

Consider `CC(C)CN1CCCC1c1ccc(C(=O)Nc2cccnc2)s1` (stereo not given), for which the INHIBITION was 89.6%.

Take `Cc1ncccc1O[C@H]1CCN(C(=O)Cc2cccs2)CC[C@@H]1O`: the INHIBITION is recorded as 42.9%.

For the compound `COc1ccc(C(C)=O)cc1CN1CCn2cccc2C1C` (stereo not given), the INHIBITION is on record as 58.5%.
